Test results published in PubChem BioAssay (Tox21).
Records with an inconclusive call do not appear. A call without a number means that no potency is given here. Calls of active or inactive are those of the source. Calls follow the shape of the dose curve; as a rule, active = well fitted activation curve with a large enough effect in the signal ratio in the repeat runs (not every such curve was filed as active); inconclusive = weak or mixed curves, or effect the other way; inactive = no such curve, though single readings can be large or run the other way; the % refers to the signal ratio.

Assay: qHTS assay for small molecule agonists of the antioxidant response element (ARE) signaling pathway (AID 743202)
Conditions: HepG2 ARE-bla reporter, beta-lactamase FRET, 16 h; series mostly up to 73.3 µM
Description: U.S. Tox21 Program National Center for Advancing Translational Sciences [NCATS] NIH Chemical Genomics Center [NCGC] U.S. Environmental Protection Agency [EPA] National Institutes of Environmental Health Sciences [NIEHS] National Toxicology Program [NTP] U.S. Food and Drug Administration [FDA] Tox21 Assay Overview: Oxidative stress has been implicated in the pathogenesis of a variety of diseases ranging from cancer to neurodegeneration. The antioxidant response element (ARE) signaling pathway plays an important role in the amelioration of oxidative stress. The CellSensor ARE-bla HepG2 cell line (Invitrogen) can be used for analyzing the Nrf2/antioxidant response signaling pathway. Nrf2 (NF-E2-related factor 2) and Nrf1 are transcription factors that bind to AREs and activate these genes. The CellSensor ARE-bla Hep G2 cell line contains a beta-lactamase reporter gene under control of the Antioxidant Response Element (ARE) stably integrated into HepG2 cells. The activation of the report gene under culture conditions can be detected by fluorescence intensity. This cell line has been used to screen the Tox21 10K compound library to identify agonists that induce oxidative stress.
Tox21 Assay Protocol Summary: The ARE-bla cells were dispensed at 2,000 cells/5 ul/well in 1536-well black wall/clear bottom plates using a Multidrop dispenser. After the assay plates were incubated at a 37 C/5% CO2 incubator for 5 hours, 23 nL of compounds dissolved in DMSO, positive controls or DMSO only was transferred to the assay plate by a pin tool. The plates were incubated at 37 C for 16 hours. After 1 uL of LiveBLAzer B/G FRET substrate was added using a Flying Reagent Dispenser, the plates were incubated at room temperature for 2 hours, and fluorescence intensity was measured by an Envision plate reader.
Potency is read from the fitted curve at half-maximal effect.

| SMILES | Potency |
| --- | --- |
| Cc1cc(C)c(C)cc1C | inactive |
| CC(=O)c1ccccc1 | inactive |
| CCC(O)OC(O)CC (stereo not given) | inactive |
| CCCCCCOCCO | inactive |
| O=C=NCCCCCCN=C=O | inactive |
| CCN(CC)c1ccc(C(=O)c2ccccc2C(=O)O)c(O)c1 | inactive |
| CCC(O)OCCCOC (stereo not given) | inactive |
| FC(F)(F)c1ccc(Cl)c(Cl)c1 | inactive |
| Fc1ccc(Br)cc1 | inactive |
| O=c1[nH]nnc2ccccc12 | inactive |
| CCCCCCCCCCCCCCCO | inactive |
| C#C[C@]1(O)CC[C@H]2[C@@H]3CCC4=CC(=O)CC[C@@H]4[C@H]3CC[C@@]21C | 24.3 µM (active) |
| CCCCCC1=CCCC1=O | inactive |
| OC[C@H]1O[C@@](CO)(O[C@H]2O[C@H](CO)[C@@H](O)[C@H](O)[C@H]2O)[C@@H](O)[C@@H]1O | inactive |
| COc1ccc(NC(C)=O)cc1N | inactive |
| CCCCCCCCCCCCCCO | inactive |
| Nc1ccccc1[N+](=O)[O-] | inactive |
| ON=C1CCCCC1 | inactive |
| CC1=CCC2CC1C2(C)C (stereo not given) | inactive |
| Nc1cc([N+](=O)[O-])ccc1O | 17.1 µM (active) |

| SMILES | Potency |
| --- | --- |
| O=c1[nH]c(=O)n([C@H]2CCCO2)cc1F | inactive |
| COS(C)(=O)=O | inactive |
| CSCCC=O | inactive |
| Cc1ccc(S(N)(=O)=O)cc1 | inactive |
| OCc1cccnc1 | inactive |
| CC(=O)CC(=O)Nc1ccccc1C | inactive |
| Cc1occc(=O)c1O | inactive |
| CC1=CC(=O)NS(=O)(=O)O1 | inactive |
| CC(c1cc2ccccc2s1)N(O)C(N)=O (stereo not given) | inactive |
| O=C(O)CCCC[C@@H]1SC[C@@H]2NC(=O)N[C@@H]21 | inactive |
| CCCCC(CC)CO (stereo not given) | inactive |
| O=C(Oc1ccccc1)c1ccccc1 | inactive |
| CC(C)(N)CO | inactive |
| CCCCCCCCCCCCS | inactive |
| CC(C)CC(=O)CC(C)C | inactive |
| CCCCCCCCCC | inactive |
| CCCCCCCCCCCCc1ccccc1 | inactive |
| OCC(CO)(CBr)CBr | inactive |
| CCCSc1ccc2nc(NC(=O)OC)[nH]c2c1 | inactive |
| CC(=O)Nc1ccccc1 | inactive |
